The values that follow come from PubChem BioAssay (NCATS).

Structures are written as SMILES. “And” between values parts separate entries of the source, which are not always exact repeats. Equal values may be shown once.

One assay in a line: qHTS drug screen for cell cycle checkpoint inhibitors in PARPi-resistant BRCA-mutant ovarian cancer cell lines. (AID 1963452). Conditions: PEO1/OlaR viability, CellTiter-Glo luminescence, 96 h; measured here: PEO1 parental Z-AUC; stronger effect = lower value. In outline: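 PEO1, PEO4 and PEO1/OlaR ovarian cancer cells, 600 per well, exposed 96 h at 37C to a dilution series. Viability read by CellTiter-Glo luminescence, normalized to DMSO and empty wells; activity summarized as Z-AUC.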
As to `COc1ccc(COc2ccc(Cc3cnc(N)nc3N)cc2OC)cc1`, the Z-AUC was determined as 0.516. The same measure, in the same setting: for `CCOC(=O)N[C@@H]1CC[C@@H]2[C@@H](C1)C[C@H]1C(=O)O[C@H](C)[C@H]1[C@H]2/C=C/c1ccc(-c2cccc(F)c2)cn1` the value was 1.37. Same read-out and setting: the figure for `O=C(NO)c1ccc(C2=Nc3ccccc3Oc3ccccc32)cc1` is -1.06. Still for that read-out and setting: for `O=C1CC(c2c[nH]c3ccc(F)cc23)C(=O)N1` (stereo unspecified) the value was 0.554.

Still in this assay, the particulars now being: PEO1/OlaR viability, CellTiter-Glo luminescence, 96 h; measured here: PEO4 Z-AUC; stronger effect = lower value.
For `COc1cccc(-c2c(C)n(Cc3c(F)cccc3C(F)(F)F)c(=O)n(C[C@H](NCCCC(=O)O)c3ccccc3)c2=O)c1F`, the Z-AUC is 0.863 and 0.647. On to `C=C1C[C@H]2C=Nc3cc(OCCCOc4cc5c(cc4OC)C(=O)N4CC(=C)C[C@H]4C=N5)c(OC)cc3C(=O)N2C1`, for which the Z-AUC was 0.852. Same read-out and setting: for `O=C(O)CCNc1cc(N2CCc3ccccc3CC2)nc(-c2cccnc2)n1` the value was 0.897; for `CN1CCN(C(=O)c2ccc(-c3ccc4c(C=O)c(O)ccc4c3)s2)CC1`, 0.471; for `N=C(N)c1ccc2nc(-c3cc(CC(=O)N[C@@H](CC(=O)O)C(=O)O)cc(-c4cc(S(N)(=O)=O)ccc4O)c3O)[nH]c2c1`, -0.379. The same measure, in the same setting: for `C[C@H](Nc1nc(N[C@H](C)C(F)(F)F)nc(-c2cccc(Cl)n2)n1)C(F)(F)F` the value was 0.804; for `O=C1OC(COc2ccccc2[N+](=O)[O-])CC1Cc1ccccc1` (stereo unspecified), -0.342; for `COc1cc2c(cc1OC)CN(CCc1ccc(-n3nnc(-c4cc(OC)c(OC)cc4NC(=O)c4cc(=O)c5ccccc5o4)n3)cc1)CC2`, 2.67. On the same count and under the same terms, for `COCCNc1cc(NC(=O)N2CCCc3cc(CN4CCN(C)CC4=O)c(C=O)nc32)ncc1C#N` the value was 0.787. For the molecule `N#Cc1ccnc(N2C(=O)CC[C@H]2C(=O)N(c2cncc(F)c2)C(C(=O)NC2CC(F)(F)C2)c2ccccc2Cl)c1` (stereo partly specified), the Z-AUC worked out at 1.33.

In the case of `CC1(N)CCN(c2cnc(-c3cccc(Cl)c3Cl)c(N)n2)CC1`, the Z-AUC was -0.55. Same read-out and setting: the figure for `O=C(O)C[C@H]1CCc2c1[nH]c1ccc(OCc3ccc(C4CCCC4)c(C(F)(F)F)c3)cc21` is 0.948; for `CCOc1ccc(Cc2cc([C@@H]3O[C@H](CO)[C@@H](O)[C@H](O)[C@H]3O)ccc2Cl)cc1` it is 1.52. Still for that read-out and setting: for `COc1cc(C)[nH]c(=O)c1CN1CCc2c(Cl)cc([C@H](OC)C3COC3)c(Cl)c2C1=O` the value was 0.549. On to `CC[C@@]1(O)C(=O)OCc2c1cc1n(c2=O)Cc2c-1nc1ccccc1c2CCNC(C)C`, for which the Z-AUC was -1.65.

For the molecule `CC1(C)OC2=C(C(=O)c3ccccc3C2=O)[C@H](NCc2ccccc2)[C@@H]1O`, the Z-AUC is 1.45. `CN[C@@H](C)C(=O)N[C@H](C(=O)N1CCC[C@H]1C(=O)Nc1sc(-c2ncco2)nc1-c1ccccc1)C1CCCCC1`: the Z-AUC was found to be 0.302.

On to `O=C(O)c1ccccc1-c1ccc(/C=c2\sc3nc4cc(Br)cnc4n3c2=O)o1`, for which the Z-AUC is -0.895. On the same count and under the same terms, for `O=C(/C=C/c1ccc(/C=C/C(=O)Nc2ccc(C3=NCCN3)cc2)cc1)Nc1ccc(C2=NCCN2)cc1` the value was 0.581; for `Cc1c(NC(=O)c2cc(C(N)=O)nc3cc(F)ccc23)c(C(F)(F)F)nn1Cc1ccc(C(C)(C)C)cc1`, 0.0379; for `COC1CCC(N2C(=O)CNc3ncc(-c4ccc(C(C)(C)O)nc4)nc32)CC1` (stereo unspecified), 0.864.

`Cc1c(-c2c(-c3ccc(F)o3)sc3ncnc(O[C@@H](Cc4ccccc4OCc4ccnn4CC(F)(F)F)C(=O)O)c23)ccc(OCCN2CCN(C)CC2)c1Cl`: the Z-AUC is 1.

Take `Cn1cc(-c2nc(N[C@@H]3CCCC[C@@H]3N)c(F)c3c2C(=O)NC3)cn1`: the Z-AUC is 0.422.

Regarding `O=C1NC(=O)/C(=C\c2ccc(-c3ccc(F)cc3)o2)S1`, the Z-AUC turned out to be 0.899.

Regarding `CONC(=O)Nc1ccc(-c2sc3c(c2CN(C)Cc2ccccc2)c(=O)n(-c2ccccc2)c(=O)n3Cc2c(F)cccc2F)cc1`, the Z-AUC was -0.917. Same read-out and setting: the figure for `Cc1[nH]cnc1CN1CCN(C(=O)N[C@@H](CC(C)C)C(=O)O)[C@@H](Cc2ccccc2)C1=O` is 0.0254; for `O=C(O)CNC(=O)c1nc(Cl)c2ccccc2c1O` it is -0.202; for `CC(C)(O)c1coc(S(=O)(=O)NC(=O)Nc2c3c(cc4c2CCC4)CCC3)c1` it is -1.

As to `Cc1nc(NC(=O)N2CCC[C@H]2C(N)=O)sc1-c1csc(C(C)(C)C)n1`, the Z-AUC was 0.403. Same read-out and setting: the figure for `C/C=C1\NC(=O)[C@H]2CSSCC/C=C\[C@H](CC(=O)N[C@H](C(C)C)C(=O)N2)OC(=O)[C@H](C(C)C)NC1=O` is -3.56; for `CC(C)[C@H]1C(=O)N[C@@H](CCCN=C(N)N)C(=O)NCC(=O)N[C@@H](CC(=O)O)C(=O)N[C@H](Cc2ccccc2)C(=O)N1C` it is -0.795. Same read-out and setting: for `CC(C)n1c(=O)cc(N[C@@H](C)c2ccccc2)[nH]c1=O` the value was 1.05.
